Data as given in PubChem BioAssay AID2315 (National Center for Advancing Translational Sciences (NCATS), 2010).
About 27,000 (9.3%) of roughly 290,000 compounds were called active. This is one part of a sample in which actives are shown more often than they occur. A number with no mark means an inactive call. Cut-off read from the data, not from the text of the source: active = inhibition mostly above about 28% (no sharp cut-off); inactive = mostly below about 43%.

Test: A qHTS for Small Molecule Inhibitors of Shiga Toxin; note: 0% is about no effect
Conditions: Vero cells, Shiga toxin protein synthesis inhibition reporter; at 38.7 µM, hits give high values

| Structure (SMILES) | inhibition |
| --- | --- |
| O=C(C1CCCO1)N1CCN(S(=O)(=O)c2ccc(Br)cc2)CC1 (stereo not given) | -30% |
| COc1ccc(-n2cnc3cc(C(=O)NC4CCCC4)ccc32)cc1 | -10.6% |
| O=C1CCC/C(=N\NC(=O)NC2CCCCC2)C1 | -0.774% |
| COC(=O)c1sccc1N/N=C(\C)c1ccc(F)c(Cl)c1 | -5.96% |
| O=C(Nc1ccc(Oc2ccccc2)cc1)c1ccco1 | 169% (active) |
| O=C(NCCC1=CCCCC1)C1CCN(Cc2cnn(-c3ccccc3)c2-n2cccc2)CC1 | 31% |
| CNC(=S)N/N=C1\C2CN3CCN(C2)CC1(c1ccccc1)C3 | 14% |
| Nc1nc(-c2sc3nc4c(cc3c2N)CCCC4)nc(N2CCOCC2)n1 | 58.2% (active) |
| Cc1cc2ncn(CCCCOc3ccccc3)c2cc1C | -3.93% |
| O=C(CN1CCN(CC(=O)Nc2ccc3c(c2)OCO3)CC1)Nc1ccc(F)cc1 | -14.4% |
| CC(NC(=O)C1CCCN(S(=O)(=O)c2ccc(-n3cnnn3)cc2)C1)c1ccc(F)cc1 (stereo not given) | -5.87% |
| Cc1csc(NC(=O)NC2(C(F)(F)F)Oc3ccccc3O2)n1 | 24.4% |
| CC(N=Cc1nc(-c2ccccc2)oc1O)c1ccccc1 (stereo not given) | 54.4% (active) |
| O=C(CSc1ccccc1)Nc1ccc(NC(=O)c2ccco2)cc1 | 38.7% |
| Cc1cc(C)cc(NS(=O)(=O)Cc2ccccc2)c1 | 40.6% |
| CC1=C/C(=N\OS(=O)(=O)c2ccccc2)C=CC1=O | 67.3% (active) |
| CC1(c2ccc3ccccc3c2)NC(=O)NC1=O (stereo not given) | 9.07% |
| CCOc1ccccc1NC(=O)COc1ccc(S(=O)(=O)N2CCCC2)cc1 | 14.6% |
| COc1ccc(C(=O)NC2CCN(C(=S)NCCc3ccccc3)CC2)cc1 | 2.57% |
| O=C(Nc1nnc(S(=O)(=O)N2CCOCC2)s1)c1cccc(Br)c1 | 31.4% (active) |

| Structure (SMILES) | inhibition |
| --- | --- |
| COC(=O)CSc1nc2ccccc2c(=O)n1Cc1ccccc1 | -8.77% |
| Cc1cc(=O)oc2c(C)c(OCC(=O)NCCN3CCOCC3)ccc12 | -1.86% |
| COc1ccc(N2CC(C(=O)NCCS(=O)(=O)N3CCN(c4ccccc4)CC3)CC2=O)cc1 (stereo not given) | -3.67% |
| O=C(OCc1ccc([N+](=O)[O-])cc1)C1CC(=O)N(Cc2ccccc2Cl)C1 (stereo not given) | -0.893% |
| NS(=O)(=O)c1ccc(CNC(=O)c2cccc(Oc3ccccc3)c2)cc1 | 6.72% |
| CCOc1ccccc1CN1CCN(C2CCC2)CC1CCO (stereo not given) | -4.75% |
| COc1cccc(CNC(=O)Cn2c(=O)oc3cc(S(=O)(=O)N4CCCCC4)ccc32)c1 | -6.29% |
| CCOC(=O)c1c(S(=O)(=O)Nc2ccc(CN3CCC(C)CC3)cc2)c(C)n(C)c1C | -3.73% |
| NC(=O)c1ccc(NC(=O)COC(=O)c2c3c(nc4ccccc24)/C(=C\c2ccc4c(c2)OCO4)CCC3)cc1 | 59.8% (active) |
| COc1ccc(C(=O)C2CCCN(C(=O)c3cc(C)on3)C2)cc1F (stereo not given) | -1.62% |
| COCc1ccc(CN2CCC(Oc3ccc(C(=O)NCc4ccccn4)cc3)CC2)o1 | -9.34% |
| COc1ccc(CNc2ncnc3ccccc23)cc1 | -14.9% |
| CC(=O)Nc1ccc(NC(=O)C2CCCN(S(=O)(=O)c3ccc(Cl)cc3)C2)cc1 (stereo not given) | -4.09% |
| Cc1noc(NS(=O)(=O)c2ccc(N/C=C/C(=O)c3ccccc3)cc2)c1C | 71.6% (active) |
| COc1ccc(-c2c(-c3ccc(OC)cc3O)nc(C)nc2C(F)(F)F)cc1 | 2.92% |
| CCOc1ccccc1NC(=O)Cc1cccs1 | -4.91% |
| O=C1CCC(C(=O)N2CCN(c3ccccc3Cl)CC2)CN1CC1CCCCC1 (stereo not given) | -2.81% |
| COc1ccc([N+](=O)[O-])cc1N(CC(=O)Nc1ccccc1C(=O)N1CCOCC1)S(C)(=O)=O | -1.77% |
| CCOC(=O)c1c(C)[nH]c(C(=O)NCCN2CCOCC2)c1C | 2.41% |
| Fc1ccc(-c2ccc(-c3nn4c(-c5ccco5)nnc4s3)o2)cc1 | 26.5% (active) |

| Structure (SMILES) | inhibition |
| --- | --- |
| COc1ccc(NC(=O)CSc2nncc(=O)n2N)cc1OC | -9.85% |
| CCC(C)C(NC(=O)C1CCC(=O)N1C(=O)OCc1ccccc1)C(=O)NC(C(=O)N1CCCC1C(N)=O)C(C)CC (stereo not given) | -2.25% |
| Cc1ccc(CN2CCN(/N=C/c3ccco3)CC2)c(C)c1 | 11.6% |
| COc1ccc(C2CC(c3ccccc3)=NN2C(=O)c2ccc(Cl)c([N+](=O)[O-])c2)cc1 (stereo not given) | -3.59% |
| CCSc1nc2sc3c(c2c(=O)n1-c1ccc(C)cc1)CCN(C)C3 | -6.21% |
| CC(C)NC(=S)NN=C1CCCCCCCCCCC1 | 4.86% |
| Cc1ccc(NC2CCCN(C(=O)CCc3cn[nH]c3)C2)cc1C (stereo not given) | 9.62% |
| COc1ccc(S(=O)(=O)N2CCCC(C(=O)NCCCn3ccnc3)C2)cc1OC (stereo not given) | -5.4% |
| COc1cc(Cl)ccc1OCc1cc(C(=O)N2CC[C@@H]3CCCC[C@H]3C2)no1 | 120% (active) |
| NS(=O)(=O)c1cc(C(=O)NCCOc2ccccc2)c(Cl)cc1Cl | -6.15% |
| CC(C)c1ccc(Nc2ncccc2C#N)cc1 | 52.3% (active) |
| CCOC(=O)C(Cc1ccc(N)cc1)N1C(=O)c2ccccc2C1=O (stereo not given) | 7.65% |
| CC(C)(C)c1ccccc1NC(=O)CN1C(=O)NC2(CCCC2)C1=O | -11.9% |
| Cc1ccc(-n2ncc3c2CCCC3NC(=O)c2cnccn2)cc1C (stereo not given) | 5.12% |
| O=C(Nc1ccc(F)cc1)c1ccc(S(=O)(=O)NCc2cccnc2)cc1 | 27.5% |
| Cc1ccc(SCCSc2ncccn2)cc1 | 38.6% (active) |
| Cc1ccc(S(=O)(=O)N(CC(=O)Nc2cccnc2)c2ccc(Br)cc2)cc1 | -36.9% |
| CCCCCOC(=O)NCCOC(=O)Nc1ccc(C(=O)OCC)cc1 | -13.5% |
| COc1ccc(OC)c(/C(C)=N\NC(=O)c2cc3cc(Cl)ccc3n2C)c1 | -10.1% |
| Cc1ccc(-n2c(SCC(=O)N3CCC(C(=O)O)CC3)nc3ccccc3c2=O)cc1C | 45.4% (active) |
